# PubChem BioAssay AID382 (SGCOxCompounds, 2006)
# Calls of active or inactive are those of the source. No rule for the calls is given here.
# Molecular target: Dual specificity protein kinase CLK1 (Homo sapiens) (UniProt P49759)
# Assay: ligand-induced CLK1 melting temperature shift – biophysical, recombinant human kinase, DSF (AID 382)
# Conditions: Recombinant CLK1, thermal shift (DSF), at 10 µM, buffer 10 mM HEPES, active compounds read high
# [1] = protein 2 µM, NaCl 150 mM, with 50 mM Arg/Glu
# [2] = protein 2 µM, pH 7.5, NaCl 150 mM, with 50 mM Arg/Glu
# [3] = protein 2 µM, pH 7.5, NaCl 150 mM, with 50 µM L-Arg/L-Glu (1:1)
# Dual specificity protein kinase CLK1 (Homo sapiens), sequence (P49759 whole entry, looked up): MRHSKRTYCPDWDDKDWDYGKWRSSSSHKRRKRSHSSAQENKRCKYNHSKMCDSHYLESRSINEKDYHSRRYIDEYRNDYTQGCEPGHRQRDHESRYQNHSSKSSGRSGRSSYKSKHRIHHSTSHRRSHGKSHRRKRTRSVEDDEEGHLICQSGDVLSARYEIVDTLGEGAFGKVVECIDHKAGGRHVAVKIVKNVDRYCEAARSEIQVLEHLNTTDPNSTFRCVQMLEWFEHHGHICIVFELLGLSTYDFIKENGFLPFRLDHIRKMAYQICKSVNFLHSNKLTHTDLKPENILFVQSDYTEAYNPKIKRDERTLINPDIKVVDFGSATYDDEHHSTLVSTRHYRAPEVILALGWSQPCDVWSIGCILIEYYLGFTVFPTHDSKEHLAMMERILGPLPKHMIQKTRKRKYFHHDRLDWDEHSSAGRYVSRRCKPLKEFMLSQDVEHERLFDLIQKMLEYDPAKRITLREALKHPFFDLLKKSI
smiles,measurement,setting,value
CC(C)[C@@H](CO)Nc1ccc2ncc(-c3ccc(C#N)cc3)n2n1,Tm shift,[1],5.84 Celsius (active)
CCC(CO)Nc1ccc2ncc(-c3ccc(F)c(Cl)c3)n2n1 (centres undefined),Tm shift,[1],5.64 Celsius (active)
CCOC(=O)c1c(C)[nH]c(/C=C2\C(=O)Nc3ccccc32)c1C,Tm shift,protein 2 µM,8.66 Celsius (active)
CC(C)(C)c1nc2c3cc[nH]c(=O)c3c3cc(F)ccc3c2[nH]1,Tm shift,[2],3.6 Celsius (active)
CC(C)[C@@H](CO)Nc1ccc2ncc(-c3cccc(F)c3)n2n1,Tm shift,[3],3.9 Celsius (active)
COc1cc(C2Oc3cc(O)cc(O)c3C(=O)C2=O)ccc1O (centres undefined),Tm shift,"protein 2 µM, NaCl 150 mM",6.14 Celsius (active)
CC(C)[C@@H](CO)Nc1ccc2ncc(-c3cccc(OC(F)(F)F)c3)n2n1,Tm shift,[3],4.6 Celsius (active)
Clc1cccc(Nc2ccn3ncc(-c4ccc5c(c4)OCO5)c3n2)c1,Tm shift,[1],6.85 Celsius (active)
CCC(CO)Nc1ccc2ncc(-c3ccc(O)cc3)n2n1 (centres undefined),Tm shift,[1],7.54 Celsius (active)
OCC1=C(O)C(O)[C@@H](N2CNc3cc(Cl)c(Cl)cc32)O1 (some centres undefined),Tm shift,[3],3.1 Celsius (active)
COc1ccc(C(=O)c2sc(Nc3cccc(C(F)(F)F)c3)nc2N)cc1,Tm shift,"protein 1.7 µM, pH 7.5, NaCl 150 mM, with 50 µM L-Arg/L-Glu (1:1)",3.7 Celsius (active)
N=C(N)SCCCn1cc(C2=C(c3c[nH]c4ccccc34)C(=O)NC2=O)c2ccccc21,Tm shift,"protein 2 µM, NaCl 150 mM",10.3 Celsius (active)
COc1cc(O)c2c(c1)oc(=O)c1c3cc(O)c(O)cc3oc21,Tm shift,"protein 2 µM, NaCl 150 mM",3.2 Celsius (active)
NC(=O)c1ccc(-c2nc(-c3ccc4c(c3)OCCO4)c(-c3ccccn3)[nH]2)cc1,Tm shift,[2],6.3 Celsius (active)
